This note sets out measurements from PubChem BioAssay (Tox21).

Experiment [1] concerns the target Estrogen receptor beta (Homo sapiens) (UniProt Q92731). Kind of experiment: qHTS assay to identify small molecule agonists of the estrogen receptor beta (ER-beta) signaling pathway (AID 1259377; active = well fitted activation curve with a large enough effect in the signal ratio in the repeat runs, not every such curve was filed as active; the % refers to the signal ratio). The method in brief:
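qHTS in ER-beta-UAS-bla HEK293T cells: 6 hr settling, then 16 hr compound at 37C, then LiveBLAzer substrate 2 h at RT before fluorescence reading.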

A short description of experiment [2]: qHTS assay to identify small molecule agonists of the estrogen receptor beta (ER-beta) signaling pathway - cell viability counter screen (AID 1259380). Also: nearly all actives have a fitted effect of over 30% in size. Also: potency is read from the fitted curve at half-maximal effect. Put shortly: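 Measured: luminescence from CellTiter-Glo after 30 min at room temperature, added to wells already read for the LiveBLAzer FRET reporter (2 hr substrate); ER-beta-UAS-bla HEK293T cells had 16 hr compound treatment at 37C, 5% CO2.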

Experiment [3] is described as follows: qHTS assay to identify small molecule agonists of the estrogen receptor alpha (ER-alpha) signaling pathway in the presence of an antagonist - cell viability counter screen (AID 1259386).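 Also: cells exposed to compounds for 22 h at 37 °C before the viability read; nearly all actives have a fitted effect of over 30% in size.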 Also: potency is read from the fitted curve at half-maximal effect. The method in brief: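 The test measures whether compounds kill ER-alpha reporter cells (VM7Luc4E2) under antagonist co-treatment (ICI-182,780, 10.0nM). Fluorescence from CellTiter-Fluor is read after a 22hr exposure.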

Experiment [4] addresses Progesterone receptor (Homo sapiens) (UniProt P06401). Kind of experiment: qHTS assay to identify small molecule agonists of the progesterone receptor (PR) signaling pathway (AID 1346784; calls by dose curve; also: nearly all actives have a fitted effect of over 30% in size). The method in brief: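 Fluorescence from LiveBLAzer B/G FRET substrate cleavage (2 hr, RT) reported PR activation in PR-UAS-bla HEK 293T cells treated 16 hr at 37C/5% CO2 with compounds; medium contained 2% charcoal-stripped FBS.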

Experiment [5] can be described thus: qHTS assay to identify small molecule agonists of the progesterone receptor (PR) signaling pathway - cell viability counter screen (AID 1346799; calls by dose curve; also: nearly all actives have a fitted effect of over 45% in size; also: potency is read from the fitted curve at half-maximal effect). The method in brief: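 In parallel with the beta-lactamase readout, cytotoxicity toward PR-UAS-bla HEK293T cells was measured by CellTiter-Glo luminescence following 16 hr compound incubation in 2% charcoal-stripped FBS medium.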

The nature of experiment [6]: qHTS assay to identify small molecule antagonists of the TGF-beta/Smad signaling pathway - cell viability counter screen (AID 1346824). Also: nearly all actives have a fitted effect of over 50% in size. Put shortly: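 SBE-bla HEK 293T cells were plated overnight at 37 C, then given compounds in DMSO plus TGF-beta1 (added as 0.25 ng/mL solution) for 5 hr. After the bla read, CellTiter-Glo was added to the same wells and luminescence read after 30 min at room temperature.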

The nature of experiment [7]: Human pregnane X receptor (PXR) small molecule agonists, qHTS cell viability counter screen (AID 1346977). Also: nearly all actives have a fitted effect of over 50% in size. Also: potency is read from the fitted curve at half-maximal effect. The method in brief: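 Viability counter screen: CellTiter-Fluor signal in PXR-Luc HepG2 cells, 24hr compound exposure, 37C, 5% CO2.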
Experiment [8] has as its target Estrogen receptor beta (Homo sapiens) (UniProt Q92731). The experiment in a line: qHTS assay to identify small molecule antagonists of the estrogen receptor beta (ER-beta) signaling pathway (AID 1259378; active = well fitted inhibition curve with a large enough effect in the signal ratio in the repeat runs, not every such curve was filed as active; the % refers to the signal ratio). Put shortly:
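ER-beta-UAS-bla HEK293T (GripTite) cells in 2% charcoal-stripped FBS medium were preincubated 6 hr at 37C, dosed with compound, then stimulated with 1 nM E2 (final) for 16 hr; beta-lactamase reporter read by B/G FRET fluorescence after 2 hr substrate loading.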

Experiment [9] in a line: qHTS assay to identify small molecule agonists of the androgen receptor (AR) signaling pathway in the presence of an antagonist - cell viability counter screen (AID 1259379). Also: nearly all actives have a fitted effect of over 25% in size. Also: potency is read from the fitted curve at half-maximal effect. Put shortly:
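MDA-kb2 viability measured by CellTiter-Fluor fluorescence in the same wells as the luciferase signal; nilutamide 3.0uM final; 15-point compound titration; 16 hr at 37C.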

A short description of experiment [10]: qHTS assay to identify small molecule antagonists of the estrogen receptor beta (ER-beta) signaling pathway - cell viability counter screen (AID 1259382). Also: series mostly up to about 92 µM; nearly all actives have a fitted effect of over 55% in size. Put shortly: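 Readout: luminescence, CellTiter-Glo, same wells as bla assay. System: ER-beta-UAS-bla GripTite HEK293T, 2% charcoal-stripped FBS. Exposure: compounds plus 1nM 17-beta-estradiol, 16 hr, 37C.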

Experiment [11] deals with Estrogen receptor (Homo sapiens) (UniProt P03372). The experiment in a line: qHTS assay to identify small molecule agonists of the estrogen receptor alpha (ER-alpha) signaling pathway in the presence of an antagonist (AID 1259383; calls by dose curve; also: nearly all actives have a fitted effect of over 15% in size; also: potency is read from the fitted curve at half-maximal effect; as to activation: top concentration of the series differs between compounds). Put shortly:
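Quantitative HTS confirmation: compounds titrated at 15 concentrations onto estrogen-deprived VM7Luc4E2 cells carrying a four-ERE luciferase construct, with ICI-182,780 present at 10.0nM final. Signal is luminescence after 22hr exposure.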

A short description of experiment [12]: qHTS assay to identify small molecule agonists or antagonists of the thyroid stimulating hormone receptor (TSHR) signaling pathway - wild type cell line counter screen (AID 1259384; calls by dose curve). The method in brief: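 Wild-type HEK293 cells were plated 18 h at 37 C/5% CO2, pin-dosed with compound plus Ro20-1724 medium, held 30 min at room temperature, then given cAMP-d2 and anti-cAMP-cryptate; fluorescence was read after 1 h. Fifteen concentrations, triplicate.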

Experiment [13] has as its target Thyrotropin receptor (Homo sapiens) (UniProt P16473). The experiment in a line: qHTS assay to identify small molecule antagonists of the thyroid stimulating hormone receptor (TSHR) signaling pathway (AID 1259385; calls by dose curve; also: nearly all actives have a fitted effect of over 20% in size; also: potency is read from the fitted curve at half-maximal effect). Put shortly:
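TSHR-HEK293 cells were plated and held 18 h at 37C/5% CO2, then given compound plus Ro20-1724 and stimulated with TSH at 1.5 ng/mL final. After 30 min at room temperature, cAMP was detected with cAMP-d2/anti-cAMP-cryptate (1 h) by fluorescence.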

In experiment [14] the target is Progesterone receptor (Homo sapiens) (UniProt P06401). Kind of experiment: qHTS assay to identify small molecule antagonists of the progesterone receptor (PR) signaling pathway (AID 1346795; active = well fitted inhibition curve with a large enough effect in the signal ratio in the repeat runs, not every such curve was filed as active; the % refers to the signal ratio; also: potency is read from the fitted curve at half-maximal effect). The method in brief:
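Fluorescence intensity measured 2 hr after adding beta-lactamase FRET substrate to PR-UAS-bla HEK293T cells that had been co-treated 16 hr with compound and 1 nM R5020 (final concentration) in 2% charcoal-stripped FBS.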

Experiment [15] in a line: qHTS assay to identify small molecule antagonists of the progesterone receptor (PR) signaling pathway - cell viability counter screen (AID 1346798). Also: nearly all actives have a fitted effect of over 50% in size. Also: potency is read from the fitted curve at half-maximal effect. Put shortly:
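CellTiter-Glo luminescence; PR-UAS-bla HEK293T, 3,000 cells/well; compound + R5020, 16 hr, 37C/5% CO2; 30 min RT before read.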

The nature of experiment [16]: qHTS assay to identify small molecule agonists of the TGF-beta/Smad signaling pathway - cell viability counter screen (AID 1346829). Also: top concentration of the series differs between compounds; nearly all actives have a fitted effect of over 45% in size. Put shortly: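 Tox21 qHTS format: SBE-bla HEK 293T cells treated with DMSO-dissolved compounds for 5 hr; CellTiter-Glo luminescence after 30 min at room temperature.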
Experiment [17] is described as follows: qHTS assay to identify small molecule agonists of the TGF-beta/Smad signaling pathway (AID 1346859; active = well fitted activation curve with a large enough effect in the signal ratio in the repeat runs, not every such curve was filed as active; the % refers to the signal ratio; also: series mostly up to about 77 µM). Put shortly:
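After overnight seeding, SBE-bla HEK 293T cells are dosed with compounds in DMSO and kept 5 hr at 37 C, 5% CO2. LiveBLAzer-type FRET substrate is then applied for 2 hr at room temperature.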

Experiment [18] concerns the target Thyrotropin-releasing hormone receptor (Homo sapiens) (UniProt P34981). Kind of experiment: qHTS assay to identify small molecule antagonists of the thyrotropin-releasing hormone receptor (TRHR) signaling pathway (AID 1346877; active = well fitted inhibition curve with a large enough effect in the repeat runs, not every such curve was filed as active; also: series mostly up to about 51 µM). The method in brief:
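Overnight-plated (18 h, 37 °C) HEK293 cells expressing TRHR were dye-loaded 2 h, treated with compound, then stimulated with TRH at 1 nM final. Fluorescence intensity was captured every second for 3 min.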

Experiment [19] has the same target. Kind of experiment: qHTS assay to identify small molecule agonists of the thyrotropin-releasing hormone receptor (TRHR) signaling pathway (AID 1346891; calls by dose curve;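 also: HEK293 cells expressing TRHR with calcium dye readout; series mostly up to about 58 µM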). Put shortly: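 Compounds were tested as agonists at 15 concentrations, in triplicate, on TRHR-Hek293 cells; calcium-sensitive dye fluorescence was recorded for 3 min following addition.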

Records with an inconclusive call do not appear. Active and inactive are the calls of the source. Unless noted, calls follow the shape of the dose curve; as a rule, active = well fitted curve in the direction sought with a large enough effect in the repeat runs; inconclusive = weak or mixed curves; inactive = no such curve, though single readings can be large; an effect the other way counts as inactive or inconclusive.

Progesterone receptor (Homo sapiens), sequence (P06401 whole entry, looked up): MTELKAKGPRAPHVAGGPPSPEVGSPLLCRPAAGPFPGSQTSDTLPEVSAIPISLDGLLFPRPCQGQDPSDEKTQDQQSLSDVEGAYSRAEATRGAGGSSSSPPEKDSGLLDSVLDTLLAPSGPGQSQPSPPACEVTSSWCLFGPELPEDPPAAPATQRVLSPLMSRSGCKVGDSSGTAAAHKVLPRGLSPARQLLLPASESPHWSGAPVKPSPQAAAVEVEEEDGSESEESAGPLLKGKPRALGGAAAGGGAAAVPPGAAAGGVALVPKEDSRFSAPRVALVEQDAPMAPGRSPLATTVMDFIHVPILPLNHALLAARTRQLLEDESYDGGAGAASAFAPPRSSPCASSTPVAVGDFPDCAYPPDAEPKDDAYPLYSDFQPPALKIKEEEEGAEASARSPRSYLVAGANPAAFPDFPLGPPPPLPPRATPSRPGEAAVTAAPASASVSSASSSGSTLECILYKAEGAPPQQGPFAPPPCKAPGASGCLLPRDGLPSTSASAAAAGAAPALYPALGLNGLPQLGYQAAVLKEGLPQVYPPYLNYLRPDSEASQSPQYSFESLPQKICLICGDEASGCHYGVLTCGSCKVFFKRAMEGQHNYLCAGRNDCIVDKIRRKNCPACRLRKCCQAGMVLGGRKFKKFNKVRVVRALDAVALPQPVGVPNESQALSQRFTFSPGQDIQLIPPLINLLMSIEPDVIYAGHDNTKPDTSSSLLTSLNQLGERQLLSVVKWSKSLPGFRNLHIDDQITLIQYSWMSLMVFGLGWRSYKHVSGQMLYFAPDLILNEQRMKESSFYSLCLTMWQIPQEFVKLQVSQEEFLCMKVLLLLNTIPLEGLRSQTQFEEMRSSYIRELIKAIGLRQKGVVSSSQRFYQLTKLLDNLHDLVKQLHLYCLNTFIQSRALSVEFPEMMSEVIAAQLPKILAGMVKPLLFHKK
Thyrotropin receptor (Homo sapiens), sequence (P16473 whole entry, looked up): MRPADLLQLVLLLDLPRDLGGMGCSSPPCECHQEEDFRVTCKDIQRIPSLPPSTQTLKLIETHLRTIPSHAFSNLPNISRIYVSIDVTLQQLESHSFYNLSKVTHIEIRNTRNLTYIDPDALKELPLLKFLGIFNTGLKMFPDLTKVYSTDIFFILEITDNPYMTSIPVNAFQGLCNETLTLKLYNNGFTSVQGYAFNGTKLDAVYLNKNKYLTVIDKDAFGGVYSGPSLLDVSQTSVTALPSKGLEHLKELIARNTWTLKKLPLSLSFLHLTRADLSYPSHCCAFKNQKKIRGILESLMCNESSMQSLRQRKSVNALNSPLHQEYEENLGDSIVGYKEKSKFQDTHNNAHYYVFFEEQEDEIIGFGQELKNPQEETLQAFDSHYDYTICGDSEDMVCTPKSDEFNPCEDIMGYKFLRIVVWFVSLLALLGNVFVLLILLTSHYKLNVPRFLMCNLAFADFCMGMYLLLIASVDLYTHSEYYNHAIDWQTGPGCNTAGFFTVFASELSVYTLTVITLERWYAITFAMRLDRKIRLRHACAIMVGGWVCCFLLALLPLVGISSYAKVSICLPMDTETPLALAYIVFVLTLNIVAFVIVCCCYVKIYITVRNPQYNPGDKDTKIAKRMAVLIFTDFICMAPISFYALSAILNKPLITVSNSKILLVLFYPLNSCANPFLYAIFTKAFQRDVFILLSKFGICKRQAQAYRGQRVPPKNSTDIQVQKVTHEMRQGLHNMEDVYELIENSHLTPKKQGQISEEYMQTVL
Estrogen receptor (Homo sapiens), sequence (P03372 whole entry, looked up): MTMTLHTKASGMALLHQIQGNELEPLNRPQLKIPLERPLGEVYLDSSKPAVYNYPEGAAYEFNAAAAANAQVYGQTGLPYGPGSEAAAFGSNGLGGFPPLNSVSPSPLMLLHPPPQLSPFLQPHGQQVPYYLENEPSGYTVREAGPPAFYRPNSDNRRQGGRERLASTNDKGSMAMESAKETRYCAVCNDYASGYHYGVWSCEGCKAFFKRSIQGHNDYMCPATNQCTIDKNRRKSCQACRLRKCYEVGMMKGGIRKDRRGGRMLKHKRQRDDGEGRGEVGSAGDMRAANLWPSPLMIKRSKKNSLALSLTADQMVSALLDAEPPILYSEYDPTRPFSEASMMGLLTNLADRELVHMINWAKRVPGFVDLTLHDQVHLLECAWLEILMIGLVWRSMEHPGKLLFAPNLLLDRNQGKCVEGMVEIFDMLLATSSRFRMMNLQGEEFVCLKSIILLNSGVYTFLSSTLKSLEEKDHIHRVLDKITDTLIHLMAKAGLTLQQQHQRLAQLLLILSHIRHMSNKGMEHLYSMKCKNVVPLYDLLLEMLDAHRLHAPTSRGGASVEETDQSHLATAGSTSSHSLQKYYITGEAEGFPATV
Thyrotropin-releasing hormone receptor (Homo sapiens), sequence (P34981 whole entry, looked up): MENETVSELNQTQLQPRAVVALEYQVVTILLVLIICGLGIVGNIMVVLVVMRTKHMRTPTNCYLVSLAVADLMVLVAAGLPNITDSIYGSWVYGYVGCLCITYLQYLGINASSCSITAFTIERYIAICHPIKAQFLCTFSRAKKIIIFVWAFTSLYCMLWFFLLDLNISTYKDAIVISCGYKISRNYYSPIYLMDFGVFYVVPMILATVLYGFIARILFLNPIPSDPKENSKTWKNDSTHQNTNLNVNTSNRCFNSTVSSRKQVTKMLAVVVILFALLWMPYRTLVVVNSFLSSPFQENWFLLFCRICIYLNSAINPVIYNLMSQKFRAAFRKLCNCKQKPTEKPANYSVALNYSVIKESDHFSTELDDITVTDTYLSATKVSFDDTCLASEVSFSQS
Estrogen receptor beta (Homo sapiens), sequence (Q92731 whole entry, looked up): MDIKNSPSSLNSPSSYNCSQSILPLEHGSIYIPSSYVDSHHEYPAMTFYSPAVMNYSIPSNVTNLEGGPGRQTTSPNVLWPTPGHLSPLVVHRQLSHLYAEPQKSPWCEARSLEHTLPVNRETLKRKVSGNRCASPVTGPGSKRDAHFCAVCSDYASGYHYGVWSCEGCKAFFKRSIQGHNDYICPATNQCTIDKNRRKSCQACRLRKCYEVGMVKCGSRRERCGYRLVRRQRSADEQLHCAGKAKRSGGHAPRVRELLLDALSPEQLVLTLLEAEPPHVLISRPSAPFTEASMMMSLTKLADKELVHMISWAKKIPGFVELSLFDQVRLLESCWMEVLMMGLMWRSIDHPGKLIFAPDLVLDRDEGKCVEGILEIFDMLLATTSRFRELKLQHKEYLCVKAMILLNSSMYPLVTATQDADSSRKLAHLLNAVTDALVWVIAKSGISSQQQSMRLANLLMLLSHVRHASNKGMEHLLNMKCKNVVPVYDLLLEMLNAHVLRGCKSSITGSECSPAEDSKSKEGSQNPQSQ

Turning to `CCOC(=O)c1ccc(C2CCC(NC[C@H](O)COc3ccc(O)c(NS(C)(=O)=O)c3)CC2)cc1` (some centres not stated), the Potency result in experiment [1], in [3], in experiment [4], in [5] and in [6] was “inactive” in each case. Moreover, the Potency is 50.2 µM (active) in experiment [2] and 56.4 µM (active) in experiment [7].

As to `O=C(O)c1cc(=O)c2ccccc2o1`, the Potency result in experiment [8], in experiment [9], in experiment [2], in experiment [10], in [11] and in [13] was “inactive” each time. Moreover, the Potency result in experiment [3], in [4], in experiment [14], in experiment [15], in experiment [6] and in experiment [16] was “inactive” throughout. Moreover, the Potency result in experiment [17], in experiment [18] and in experiment [7] was “inactive” in each case. Besides, the result in [12] and in experiment [19] was inactive.

Regarding `C#C[C@]1(OC(C)=O)CC[C@H]2[C@@H]3CCC4=C/C(=N/O)CC[C@@H]4[C@H]3CC[C@@]21CC`, the Potency entry in experiment [1], in experiment [9], in [3], in [6], in experiment [16] and in [17] was “inactive” throughout. Moreover, the Potency entry in experiment [18] is “inactive”. Moreover, the Potency in experiment [11] was 2.11 µM (active); in experiment [13] it was 0.422 µM (active); in [14], 29.8 µM (active). Besides, the compound was called inactive in experiment [12] and in experiment [19].

On to `CCCNCCC`, for which the Potency result in experiment [1], in experiment [10], in experiment [13], in experiment [3], in [4] and in experiment [15] was “inactive” in each case. Further, the Potency entry in experiment [5], in [6], in [16], in experiment [17], in experiment [18] and in [7] was “inactive” throughout. The call in experiment [12] and in experiment [19] was inactive.

On to `CCC(=O)OC(=O)CC`, for which the Potency result in experiment [8], in experiment [9], in experiment [10], in [11], in experiment [13] and in experiment [3] was “inactive” in each case. Further, the Potency entry in experiment [14], in [15], in experiment [6], in experiment [16], in [17] and in experiment [18] was “inactive” each time. Also, in experiment [7], the Potency entry was “inactive”. Moreover, the compound was classed as inactive in experiment [12] and in [19]. The Potency in experiment [5] is 54 µM (active).

Regarding `O=S(=O)(O)c1ccc(N=Nc2c(O)ccc3ccccc23)cc1`, the Potency entry in [8], in [11], in [4], in experiment [6], in experiment [16] and in experiment [17] was “inactive” each time. Also, the Potency entry in experiment [18] is “inactive”. The Potency in experiment [9] is 27.3 µM (active); in experiment [2] it was 43.3 µM (active); in [3], 27.3 µM (active); in experiment [15] it was 8.63 µM (active); in experiment [5] it was 7.7 µM (active); in experiment [7], 27.3 µM (active). The call in experiment [12] and in experiment [19] was inactive.

With `O=C1NC(=O)[C@@H]2CC=CC[C@H]12`, the Potency entry in [8], in [9], in experiment [13], in [3], in experiment [4] and in experiment [6] was “inactive” each time. In addition, the Potency result in [16], in experiment [17], in experiment [18] and in experiment [7] was “inactive” throughout. The Potency in [2] was 27.3 µM (active); in [15], 15.4 µM (active); in experiment [5], 8.63 µM (active). In addition, the call in [12] and in [19] was inactive.

For `CCn1c2ccccc2c2cc([N+](=O)[O-])ccc21`, the Potency entry in experiment [8], in [9], in [10], in [11], in experiment [3] and in [4] was “inactive” each time. Also, the Potency entry in [6], in experiment [16], in experiment [18] and in experiment [7] was “inactive” each time. The outcome in [19] was inactive.
